Data from PubChem BioAssay.

test: small molecules captured by biotinylated probe aFGF10 – biochemical, small-molecule microarray, fluorescence 635/667, stem cell growth factor project, primary screen (AID 1071); details: higher = more signal;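 note: score merges 667 nm spot intensity and signal to noise from triplicate slides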

SMILES | composite z-score
COC(=O)[C@@]1(Cc2ccc(OC)cc2)[C@H]2c3cc(C(=O)N4CCCC4)n(CCc4ccc(O)c(OC)c4)c3C[C@H]2CN1C(=O)c1ccccc1 | 0.252
O=C1N(CCS(=O)(=O)c2ccccc2)Cc2ccccc2C[C@@]12COC(c1ccc(OCCCO)cc1)=N2 | 0.613
CC(C)C[C@H]1NC(=O)[C@H](C)NC(=O)[C@@]23C(=O)N[C@@H](Cc4ccccc4)C2[C@H](C)[C@@]2(C)O[C@H]2C3/C=C/C/C=C\CNC1=O (stereo partly drawn) | -0.0496
COc1ccc([Si](C)(C)[C@H]2[C@H](CC(=O)N3CCC[C@H]3CO)O[C@@]3(C(=O)N(Cc4ccc(N5C(=O)c6cccc7cccc5c67)cc4)c4ccccc43)[C@@H]2C)cc1 | 0.751
COc1cccc(C)c1NC(=O)O[C@H]1[C@H](OC(=O)Nc2ccccc2)[C@H](OC(=O)Nc2ccccc2)[C@@H](OC)O[C@@H]1CO | 0.401
C=CCC(OC(C)=O)[C@@H]1[C@@H](N(Cc2ccc(-c3ccccc3)cc2)C(=O)c2cccc3ccccc23)c2cc(OCCCO)ccc2N1C(=O)c1ccc2ccccc2n1 (stereo partly drawn) | -0.0251
O=C1O[C@H](c2ccccc2)[C@H](c2ccccc2)N2[C@H]1[C@@H](C(=O)N1CCN(c3ncccn3)CC1)[C@]1(C(=O)Nc3ccc(C#CCCO)cc31)[C@H]2c1ccc(OCCO)cc1 | 1.26
COC(=O)[C@@]1(Cc2ccccc2N=[N+]=[N-])N=C(c2ccc(OCCCO)cc2)O[C@H]1c1ccccc1 | 0.264
